We go through eight compounds from PubChem BioAssay (Tox21).

Assay [1] in a line: qHTS assay to identify small molecule agonists of the sonic hedgehog signaling (Shh) pathway (AID 1259368; calls by dose curve;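 further: NIH/3T3-derived 3T3Gli1-Luc cells carrying a stable Gli1-driven firefly luciferase reporter; series mostly up to about 92 µM; nearly all actives have a fitted effect of over 15% in size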). An outline of the steps: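 A Gli1 transcriptional response element controlled firefly luciferase in 3T3Gli1-Luc cells. Compounds and a positive control were added 4 hr after plating, and cells were incubated a further 24 hr at 37 C before luminescence detection.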
Background: In qHTS, concentration-response curves come from the screen itself.

Assay [2] in a line: qHTS assay to identify small molecule antagonists of the sonic hedgehog signaling (Shh) pathway (AID 1259369; calls by dose curve; further: nearly all actives have a fitted effect of over 45% in size; further: potency means the concentration at half of the fitted maximal effect). The method, boiled down: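 For antagonist detection, the reporter line received test compounds together with conditioned medium, incubated 24hr at 37 C, 5% CO2, then luminescence was recorded following 30min room-temperature luciferase reagent incubation.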
Assay [3] deals with Estrogen receptor beta (Homo sapiens) (UniProt Q92731). Nature of the assay: qHTS assay to identify small molecule agonists of the estrogen receptor beta (ER-beta) signaling pathway (AID 1259377; active means well fitted activation curve with a large enough effect in the signal ratio in the repeat runs, not every such curve was filed as active; the % refers to the signal ratio). The method, boiled down: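 Read-out: beta-lactamase FRET fluorescence. Cell line: ER-beta-UAS-bla HEK293T in 2% charcoal-stripped FBS. Exposure: 16 hr at 37C. Substrate step: 2 h at room temperature.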

The target is the same in assay [4]. Nature of the assay: qHTS assay to identify small molecule antagonists of the estrogen receptor beta (ER-beta) signaling pathway (AID 1259378; active means well fitted inhibition curve with a large enough effect in the signal ratio in the repeat runs, not every such curve was filed as active; the % refers to the signal ratio). The method, boiled down:
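ER-beta-UAS-bla HEK293T cells in 2% charcoal-stripped FBS medium treated with compound plus 1nM final 17-beta-estradiol for 16 hr at 37C. Beta-lactamase reporter read by FRET substrate fluorescence after 2 hours at room temperature.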

The nature of assay [5]: qHTS assay to identify small molecule agonists of the androgen receptor (AR) signaling pathway in the presence of an antagonist - cell viability counter screen (AID 1259379).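 Further: MDA-kb2 human breast cancer cells carrying an MMTV luciferase reporter; series mostly up to about 92 µM; nearly all actives have a fitted effect of over 25% in size.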 The method, boiled down: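 Seed MDA-kb2 at 3,000 cells/well; incubate 5 hr, 37C, 0% CO2. Add nilutamide to 3.0uM final, then pin compounds at 15 concentrations. Incubate 16 hr. Add CellTiter-Fluor at 15 hr, read fluorescence after 1 hr.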

Assay [6] in a line: qHTS assay to identify small molecule agonists of the estrogen receptor beta (ER-beta) signaling pathway - cell viability counter screen (AID 1259380). Further: nearly all actives have a fitted effect of over 30% in size. An outline of the steps: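 CellTiter-Glo read, 30 min RT, same wells as bla assay; cells ER-beta-UAS-bla HEK293T; 16 hr compound, 37C; medium 2% charcoal-stripped FBS.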
A short description of assay [7]: qHTS assay to identify small molecule antagonists of the estrogen receptor beta (ER-beta) signaling pathway - cell viability counter screen (AID 1259382). Further: series mostly up to about 92 µM; nearly all actives have a fitted effect of over 55% in size. The method, boiled down:
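In this multiplexed counter screen, cells were seeded at 2,000 per well in medium with 2% charcoal-stripped FBS and incubated 6 hr before compound and 1nM final E2 were added. Sixteen hours later, ATP-based luminescence reported viability.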

Assay [8] concerns the target Thyrotropin receptor (Homo sapiens) (UniProt P16473). Nature of the assay: qHTS assay to identify small molecule antagonists of the thyroid stimulating hormone receptor (TSHR) signaling pathway (AID 1259385; calls by dose curve; further: nearly all actives have a fitted effect of over 20% in size). An outline of the steps:
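TSHR-HEK293 cells (800/well) plated 18 h, then compounds with Ro20-1724 and TSH at 1.5 ng/mL final, 30 min at room temperature. cAMP quantified by HTRF (cAMP-d2/anti-cAMP-cryptate, 1 h); 15 concentrations in triplicate.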

The nature of assay [9]: qHTS assay to identify small molecule agonists of the estrogen receptor alpha (ER-alpha) signaling pathway in the presence of an antagonist - cell viability counter screen (AID 1259386).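 Further: series mostly up to about 92 µM; cells exposed to compounds for 22 h at 37 °C before the viability read; nearly all actives have a fitted effect of over 30% in size.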 An outline of the steps: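 Viability counter screen using VM7Luc4E2 (full-length ER-alpha, four ERE-luciferase). The cells were treated with compounds alongside ICI-182,780 10.0nM for 22hr, and live-cell protease fluorescence was quantified with CellTiter-Fluor.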

In assay [10] the target is Progesterone receptor (Homo sapiens) (UniProt P06401). Put plainly: qHTS assay to identify small molecule agonists of the progesterone receptor (PR) signaling pathway (AID 1346784; calls by dose curve; further: nearly all actives have a fitted effect of over 30% in size). An outline of the steps:
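Compounds were tested for PR agonism in HEK 293T cells bearing a beta-lactamase gene under UAS control. Treatment lasted 16 hr at 37C; signal came from fluorescence of a FRET substrate.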

For assay [11] the target is unchanged. Put plainly: qHTS assay to identify small molecule antagonists of the progesterone receptor (PR) signaling pathway (AID 1346795; active means well fitted inhibition curve with a large enough effect in the signal ratio in the repeat runs, not every such curve was filed as active; the % refers to the signal ratio). The method, boiled down: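 In HEK293T cells bearing the PR-UAS-bla reporter, compound effects on promegestone-driven (1 nM) beta-lactamase expression are assessed after 16 hr using a fluorescent FRET substrate incubated 2 hr at room temperature.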

Assay [12] can be described thus: qHTS assay to identify small molecule antagonists of the progesterone receptor (PR) signaling pathway - cell viability counter screen (AID 1346798). Further: series mostly up to about 92 µM; nearly all actives have a fitted effect of over 50% in size. The method, boiled down:
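Following a 4 hr attachment, PR-UAS-bla HEK293T cells in charcoal-stripped FBS medium were exposed to compounds with R5020 for 16 hr; CellTiter-Glo was added and luminescence read after 30 min at room temperature.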

Assay [13] can be described thus: qHTS assay to identify small molecule agonists of the progesterone receptor (PR) signaling pathway - cell viability counter screen (AID 1346799; calls by dose curve; further: nearly all actives have a fitted effect of over 45% in size). The method, boiled down: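 Here, 3,000 PR-UAS-bla HEK293T cells per well were treated with compounds for 16 hr after a 6 hr preincubation at 37C and 5% CO2; cell viability is the CellTiter-Glo luminescence signal.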
A short description of assay [14]: qHTS assay to identify small molecule antagonists of the TGF-beta/Smad signaling pathway - cell viability counter screen (AID 1346824). Further: nearly all actives have a fitted effect of over 50% in size. The method, boiled down: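 SBE-bla HEK 293T cells, incubated overnight, then compound plus 0.25 ng/mL TGF-beta1 (stock added) for 5 hr at 37 C. Viability was read in the same wells by CellTiter-Glo luminescence after 30 min at room temperature.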

Assay [15] can be described thus: qHTS assay to identify small molecule agonists of the TGF-beta/Smad signaling pathway - cell viability counter screen (AID 1346829). Further: top concentration of the series differs between compounds; nearly all actives have a fitted effect of over 45% in size. The method, boiled down:
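Here the cytotoxicity of library compounds is measured in SBE-bla HEK 293T cells treated for 5 hr, using CellTiter-Glo added to wells already read for the beta-lactamase reporter.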

Assay [16] in a line: qHTS assay to identify small molecule agonists of the TGF-beta/Smad signaling pathway (AID 1346859; active means well fitted activation curve with a large enough effect in the signal ratio in the repeat runs, not every such curve was filed as active; the % refers to the signal ratio; further: series mostly up to about 77 µM). The method, boiled down: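 Each well held 4,000 SBE-bla HEK 293T cells incubated overnight before compound addition; 5 hr later the cleavable FRET substrate went on for 2 hr at room temperature, and fluorescence was read at two emissions.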
For assay [17], the target named is Thyrotropin-releasing hormone receptor (Homo sapiens) (UniProt P34981). Nature of the assay: qHTS assay to identify small molecule antagonists of the thyrotropin-releasing hormone receptor (TRHR) signaling pathway (AID 1346877; active means well fitted inhibition curve with a large enough effect in the repeat runs, not every such curve was filed as active; further: series mostly up to about 51 µM). The method, boiled down: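 Following an 18 h incubation at 37 °C and a 2 h calcium dye load, TRHR-HEK293 cells were exposed to compound (5 min, room temperature) and challenged with TRH, 1 nM final.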

In assay [18] the target is Estrogen receptor (Homo sapiens) (UniProt P03372). Put plainly: qHTS assay to identify small molecule agonists of the estrogen receptor alpha (ER-alpha) signaling pathway in the presence of an antagonist (AID 1259383; calls by dose curve; further: top concentration of the series differs between compounds; nearly all actives have a fitted effect of over 15% in size). The method, boiled down: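 Stably transfected VM7Luc4E2 reporter cells, kept 5 days in charcoal-stripped serum, received ICI-182,780 at 10.0nM final before compound addition. Following 22hr incubation at 37C and 5% CO2, luciferase signal was read by luminescence.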

The nature of assay [19]: qHTS assay to identify small molecule agonists or antagonists of the thyroid stimulating hormone receptor (TSHR) signaling pathway - wild type cell line counter screen (AID 1259384; calls by dose curve). An outline of the steps:
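Wild-type Hek293 cells, 800/well, 18 h at 37C, then compound with Ro20-1724 for 30 min RT. cAMP by HTRF (cAMP-d2/anti-cAMP cryptate), 1 h RT, fluorescence read. 15 concentrations, triplicates.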

Assay [20] has as its target Androgen receptor (Homo sapiens) (UniProt P10275). Put plainly: qHTS assay to identify small molecule agonists of the androgen receptor (AR) signaling pathway in the presence of an antagonist (AID 1259381; calls by dose curve; further: nearly all actives have a fitted effect of over 15% in size). An outline of the steps:
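Test compounds at 15 concentrations were incubated for 16hr with MDA-kb2 reporter cells in presence of 3.0uM nilutamide (final). Signal: ONE-Glo luciferase luminescence.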

Molecules are shown by their SMILES. Records with an inconclusive call do not appear. Some compounds were tested as several samples or in several runs, with calls that do not always agree. Active and inactive are the calls of the source. Unless noted, the call rests on the fitted dose curve; in most records, active means well fitted curve in the direction sought with a large enough effect in the repeat runs; inconclusive means weak or mixed curves; inactive means no such curve, though single readings can be large; an effect the other way counts as inactive or inconclusive.

Chain of Thyrotropin receptor (Homo sapiens) (P16473 whole entry, looked up): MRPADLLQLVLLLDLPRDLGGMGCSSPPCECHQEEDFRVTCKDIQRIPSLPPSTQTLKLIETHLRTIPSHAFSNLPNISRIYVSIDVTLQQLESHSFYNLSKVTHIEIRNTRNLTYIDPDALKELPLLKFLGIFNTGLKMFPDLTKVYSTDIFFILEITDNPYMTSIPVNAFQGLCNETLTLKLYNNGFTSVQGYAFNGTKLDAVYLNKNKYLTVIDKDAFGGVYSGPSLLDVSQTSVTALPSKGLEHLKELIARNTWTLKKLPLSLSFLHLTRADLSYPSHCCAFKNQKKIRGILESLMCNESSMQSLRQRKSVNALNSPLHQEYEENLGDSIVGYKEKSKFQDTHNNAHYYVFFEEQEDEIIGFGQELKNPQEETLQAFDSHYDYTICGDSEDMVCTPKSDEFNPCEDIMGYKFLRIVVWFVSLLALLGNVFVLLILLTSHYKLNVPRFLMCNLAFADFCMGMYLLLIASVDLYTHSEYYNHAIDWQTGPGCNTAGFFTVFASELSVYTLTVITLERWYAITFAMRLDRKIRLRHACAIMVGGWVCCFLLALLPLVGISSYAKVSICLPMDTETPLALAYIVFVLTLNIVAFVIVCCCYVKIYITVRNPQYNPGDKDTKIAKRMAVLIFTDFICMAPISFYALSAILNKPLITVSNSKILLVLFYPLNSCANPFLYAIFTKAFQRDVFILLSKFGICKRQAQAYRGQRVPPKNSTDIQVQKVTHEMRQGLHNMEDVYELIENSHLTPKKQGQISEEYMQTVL
Chain of Estrogen receptor (Homo sapiens) (P03372 whole entry, looked up): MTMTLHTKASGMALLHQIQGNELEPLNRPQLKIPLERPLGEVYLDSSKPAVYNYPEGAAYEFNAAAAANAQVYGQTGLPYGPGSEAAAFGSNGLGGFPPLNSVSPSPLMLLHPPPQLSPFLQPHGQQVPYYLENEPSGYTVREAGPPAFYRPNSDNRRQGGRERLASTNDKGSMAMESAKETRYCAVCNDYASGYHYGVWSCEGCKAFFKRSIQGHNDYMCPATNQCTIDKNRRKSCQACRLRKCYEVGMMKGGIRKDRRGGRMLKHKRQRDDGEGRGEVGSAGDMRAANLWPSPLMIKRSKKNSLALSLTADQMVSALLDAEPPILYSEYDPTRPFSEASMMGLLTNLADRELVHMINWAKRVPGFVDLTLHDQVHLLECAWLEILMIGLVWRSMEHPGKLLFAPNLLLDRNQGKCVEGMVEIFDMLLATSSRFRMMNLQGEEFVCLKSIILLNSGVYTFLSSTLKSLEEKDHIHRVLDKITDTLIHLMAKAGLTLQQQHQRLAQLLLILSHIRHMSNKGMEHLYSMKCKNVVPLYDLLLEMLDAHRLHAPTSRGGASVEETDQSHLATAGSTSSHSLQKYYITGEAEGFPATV
Chain of Thyrotropin-releasing hormone receptor (Homo sapiens) (P34981 whole entry, looked up): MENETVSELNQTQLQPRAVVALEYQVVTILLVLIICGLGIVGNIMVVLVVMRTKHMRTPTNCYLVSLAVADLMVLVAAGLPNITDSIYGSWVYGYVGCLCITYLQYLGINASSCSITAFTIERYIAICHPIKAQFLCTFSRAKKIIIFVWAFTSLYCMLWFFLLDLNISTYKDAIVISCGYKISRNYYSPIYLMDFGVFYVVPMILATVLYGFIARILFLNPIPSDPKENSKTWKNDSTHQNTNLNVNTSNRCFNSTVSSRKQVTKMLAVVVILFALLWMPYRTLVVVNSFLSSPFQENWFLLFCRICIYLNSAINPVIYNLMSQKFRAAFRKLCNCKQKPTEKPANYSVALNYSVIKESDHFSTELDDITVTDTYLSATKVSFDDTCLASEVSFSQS
Chain of Estrogen receptor beta (Homo sapiens) (Q92731 whole entry, looked up): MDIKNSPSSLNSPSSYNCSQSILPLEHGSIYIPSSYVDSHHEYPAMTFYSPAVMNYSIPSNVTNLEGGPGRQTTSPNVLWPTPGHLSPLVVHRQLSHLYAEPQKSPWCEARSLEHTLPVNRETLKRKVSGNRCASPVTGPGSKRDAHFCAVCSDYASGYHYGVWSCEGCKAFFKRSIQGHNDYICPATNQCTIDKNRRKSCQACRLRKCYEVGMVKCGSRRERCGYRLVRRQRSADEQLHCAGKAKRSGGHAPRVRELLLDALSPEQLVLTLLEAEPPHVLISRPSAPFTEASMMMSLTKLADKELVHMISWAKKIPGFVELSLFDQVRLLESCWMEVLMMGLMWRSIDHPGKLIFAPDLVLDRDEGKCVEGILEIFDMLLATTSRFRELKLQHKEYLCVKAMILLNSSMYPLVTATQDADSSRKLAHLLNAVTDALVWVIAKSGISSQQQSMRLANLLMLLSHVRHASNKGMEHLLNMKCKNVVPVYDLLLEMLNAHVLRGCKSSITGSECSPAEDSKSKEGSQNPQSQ
Chain of Androgen receptor (Homo sapiens) (P10275 whole entry, looked up): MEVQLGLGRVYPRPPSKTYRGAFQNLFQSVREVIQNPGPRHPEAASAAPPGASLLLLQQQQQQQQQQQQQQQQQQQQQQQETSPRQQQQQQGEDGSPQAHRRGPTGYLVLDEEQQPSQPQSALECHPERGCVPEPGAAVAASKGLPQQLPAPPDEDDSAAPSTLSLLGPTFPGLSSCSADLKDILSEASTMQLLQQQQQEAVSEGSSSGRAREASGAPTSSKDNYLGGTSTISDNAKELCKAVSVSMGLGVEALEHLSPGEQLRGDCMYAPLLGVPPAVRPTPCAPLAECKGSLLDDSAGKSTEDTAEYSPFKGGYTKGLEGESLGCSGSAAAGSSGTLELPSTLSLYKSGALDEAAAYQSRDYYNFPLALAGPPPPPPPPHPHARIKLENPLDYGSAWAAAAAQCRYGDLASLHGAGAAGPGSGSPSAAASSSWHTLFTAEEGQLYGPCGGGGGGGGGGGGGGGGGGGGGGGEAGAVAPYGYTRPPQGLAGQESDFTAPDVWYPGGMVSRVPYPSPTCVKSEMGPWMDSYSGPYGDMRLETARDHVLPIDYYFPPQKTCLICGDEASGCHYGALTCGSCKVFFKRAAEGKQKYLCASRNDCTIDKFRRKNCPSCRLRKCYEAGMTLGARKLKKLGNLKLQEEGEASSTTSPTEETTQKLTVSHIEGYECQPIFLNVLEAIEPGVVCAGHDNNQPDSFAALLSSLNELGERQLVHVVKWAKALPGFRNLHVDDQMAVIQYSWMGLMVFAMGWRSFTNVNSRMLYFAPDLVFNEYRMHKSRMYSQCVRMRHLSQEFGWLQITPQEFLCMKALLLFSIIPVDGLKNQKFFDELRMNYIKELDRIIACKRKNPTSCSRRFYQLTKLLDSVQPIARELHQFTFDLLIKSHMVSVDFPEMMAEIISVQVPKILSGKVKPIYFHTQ
Chain of Progesterone receptor (Homo sapiens) (P06401 whole entry, looked up): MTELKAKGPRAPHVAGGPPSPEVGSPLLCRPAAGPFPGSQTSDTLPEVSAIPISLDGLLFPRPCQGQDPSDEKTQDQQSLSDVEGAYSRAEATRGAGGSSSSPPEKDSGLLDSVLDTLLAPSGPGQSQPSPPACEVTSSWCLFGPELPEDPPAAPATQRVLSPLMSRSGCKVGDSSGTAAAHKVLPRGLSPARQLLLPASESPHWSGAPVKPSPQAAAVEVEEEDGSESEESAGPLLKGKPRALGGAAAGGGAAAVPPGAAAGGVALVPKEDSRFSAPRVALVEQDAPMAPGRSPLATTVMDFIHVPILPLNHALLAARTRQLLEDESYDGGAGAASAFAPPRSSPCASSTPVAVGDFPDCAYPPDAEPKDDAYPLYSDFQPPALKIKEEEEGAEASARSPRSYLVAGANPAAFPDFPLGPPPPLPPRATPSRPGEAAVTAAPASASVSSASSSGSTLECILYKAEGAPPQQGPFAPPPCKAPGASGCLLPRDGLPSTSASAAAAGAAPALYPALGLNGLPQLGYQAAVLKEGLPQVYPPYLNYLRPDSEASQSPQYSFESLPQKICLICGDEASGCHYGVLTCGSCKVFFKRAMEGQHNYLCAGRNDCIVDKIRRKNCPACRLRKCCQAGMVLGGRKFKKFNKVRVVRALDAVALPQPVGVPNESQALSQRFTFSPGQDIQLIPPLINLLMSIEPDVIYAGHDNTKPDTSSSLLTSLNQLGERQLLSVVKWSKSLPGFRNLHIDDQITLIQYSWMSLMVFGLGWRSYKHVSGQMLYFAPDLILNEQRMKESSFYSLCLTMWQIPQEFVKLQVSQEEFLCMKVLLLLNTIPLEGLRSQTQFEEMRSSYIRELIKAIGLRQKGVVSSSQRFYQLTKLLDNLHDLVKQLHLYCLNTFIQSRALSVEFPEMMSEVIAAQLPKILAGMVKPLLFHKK

`O=C(O)/C=C/C(=O)O`: the result in [1], in assay [7], in [8], in assay [12], in assay [13] and in assay [14] was inactive. The result in assay [15], in assay [16] and in [17] was inactive. In addition, the Potency result in assay [2], in [3], in assay [4], in assay [5], in assay [6] and in [9] was “inactive” each time. For the same compound, the Potency result in assay [10] and in [11] was “inactive” throughout.
Regarding `O=C(O)c1ccc(S(=O)(=O)N(Cl)Cl)cc1`, the call in assay [1], in assay [7], in [8], in [12], in assay [13] and in assay [14] was inactive. Also, the compound was classed as inactive in [15] and in [16]. Also, the Potency result in assay [2], in [3], in assay [4], in assay [5], in assay [6] and in assay [18] was “inactive” throughout. Also, the Potency result in assay [9], in assay [10] and in assay [11] was “inactive” throughout.
For `CCCCCCCCCCCCCCCCO`, the compound was classed as inactive in [1], in [7], in assay [8], in assay [12], in [13] and in assay [14]. Further, the compound was called inactive in assay [15] and in assay [16]. Further, the Potency entry in assay [2], in assay [3], in assay [4], in [5], in assay [6] and in assay [18] was “inactive” each time. For the same compound, the Potency entry in [9], in assay [10] and in assay [11] was “inactive” each time.
For `Cc1ccc(S(=O)(=O)N=C=O)cc1`, the outcome in assay [1], in assay [7], in assay [8], in assay [12], in assay [13] and in assay [14] was inactive. Moreover, the outcome in assay [15] and in assay [16] was inactive. Further, the Potency in assay [2] is 6 µM (active) and inactive. Further, the Potency result in assay [3], in [4], in [6], in [18], in assay [9] and in assay [10] was “inactive” throughout. The Potency entry in assay [11] was “inactive”.
As to `Nc1ccc(Cl)c(N)c1`, the call in [1], in [7], in [19], in [8], in assay [12] and in [13] was inactive. The compound was classed as inactive in [14], in [15] and in [16]. In addition, the Potency result in [2], in [3], in assay [4], in assay [5], in assay [6] and in assay [18] was “inactive” each time. Further, the Potency entry in assay [9], in [10] and in assay [11] was “inactive” in each case.
With `CC(=O)Oc1ccc(C)cc1`, the result in [1], in assay [7], in assay [12], in [13], in [14] and in [15] was inactive. Moreover, the compound was classed as inactive in [16] and in [17]. Moreover, the Potency entry in assay [2], in assay [3], in assay [4], in [5], in assay [6] and in assay [20] was “inactive” each time. The Potency entry in [18], in assay [9], in [10] and in assay [11] was “inactive” in each case.
Regarding `CN/C(=C\[N+](=O)[O-])NCCSCc1csc(CN(C)C)n1`, the result in assay [1], in [7], in assay [19], in [8], in assay [12] and in assay [13] was inactive. The outcome in assay [14], in [15] and in assay [16] was inactive. The Potency entry in assay [2], in assay [3], in assay [4], in assay [6], in assay [20] and in assay [9] was “inactive” in each case. Besides, the Potency entry in assay [10] and in [11] was “inactive” each time.
For the compound `CSc1ccc(Cl)cc1`, the outcome in [1], in assay [7], in assay [19], in assay [8], in assay [12] and in [13] was inactive. Besides, the result in [14], in [15], in assay [16] and in assay [17] was inactive. Moreover, the Potency entry in assay [2], in assay [3], in [4], in assay [5], in assay [6] and in assay [20] was “inactive” in each case. Further, the Potency entry in [18], in assay [9], in assay [10] and in [11] was “inactive” in each case.
